# From ChEMBL document CHEMBL1157539, “Thousands of chemical starting points for antimalarial lead identification” (Nature, 2010)
# Test system: Plasmodium falciparum
# Assay: GSK_TCMDC: Inhibition of Plasmodium falciparum Dd2 in whole red blood cells, using parasite LDH activity as an index of growth. Test compounds present at 2uM
# Format: functional
row,SMILES,Inhibition
1,Cc1cc(OCC2CCCN(c3ncc(C(=O)NC4CC4)cc3Cl)C2)ccc1F (configuration not stated),68%
2,CC1(C)N=C(N)N=C(N)N1c1ccc(Oc2ccccc2)cc1.Cl,3%
3,CS(=O)(=O)Nc1ccc(OCCCCCCOc2ccc(NS(C)(=O)=O)cc2)cc1,82%
4,CCn1cc(CN2C(=O)C(c3ccccc3)(c3ccccc3)N=C2N)cn1.O=CO,60%
5,CCNc1cc(C(=O)NC(Cc2ccccc2)C(O)CNC(C)(C)CCCC(C)C)c(F)c(N2CCCS2(=O)=O)c1.O=CO (configuration not stated),97%
6,COc1ccccc1CNc1ncc(-c2ccsc2)c(-c2nccs2)n1,84%

# Test system: HepG2
# Assay: GSK_TCMDC: Percent inhibition of human HepG2 cell line. Test compounds present at 10uM.
# Format: functional
row,SMILES,Inhibition
1,CCOC(=O)c1nc(-c2cc(Cl)nc(Cl)c2)[nH]c1NC(=S)NCc1ccc(NS(C)(=O)=O)cc1,0%
2,Cc1ccc(NC(=O)c2ccc(CN3CCCN(Cc4cccc(O)c4)CC3)cc2)cc1F.O=C(O)C(F)(F)F,48%
3,N#Cc1ccc2[nH]c(-c3cc(-c4cccc(F)c4)cnc3N)nc2c1.O=C(O)C(F)(F)F,46%
4,Nc1ncc(-c2ccccc2)cc1/C=C/c1cccnc1,33%
5,CC(C)COc1ccc(Cl)cc1Cc1ccc(-c2nc3ccc(F)c(F)c3[nH]2)o1,26%
6,CC(C)c1sc(N2CCN(C)CC2)nc1C(=O)Nc1cccc2c1CCCC2.O=C(O)C(F)(F)F,3%
7,COc1cccc(-c2cc3nc4c(c(NCCCn5ccnc5)n3n2)CCCC4)c1,10%
8,Cc1cc(N2CCCC2)nc(Nc2ccc(NC(=O)Cc3ccccc3)cc2)n1,71%
9,COc1ccc2cc(C=NNc3nc4ccccc4[nH]3)c(Cl)nc2c1,2%
10,CCOc1ccc2nc3cc(NC(=O)c4ccco4)ccc3c(N)c2c1,36%
11,CC(C)(C)c1cc(NC(=O)c2ccc(Cl)c([N+](=O)[O-])c2)cc(C(C)(C)C)c1,0%
12,Cc1noc(C)c1-c1cccc(CNCc2cccc(-c3cccc(-c4nc5cccc(C)c5[nH]4)c3)c2)c1.O=C(O)C(F)(F)F,15%
13,CN1CCN(Cc2c(O)ccc3c(=O)c(Oc4ccc(C(C)(C)C)cc4)c(C(F)(F)F)oc23)CC1,0%
14,COc1cccc(-n2ncc3c(N/N=C/c4ccc(CN(C)CCN(C)C)cc4)ncnc32)c1,29%
15,COc1ccc(NC(=O)[C@H](CC(C)C)Nc2cc(C)nc(Nc3ccccc3)n2)cc1.O=C(O)C(F)(F)F,25%
16,N#Cc1c(N2CCN(c3ccc(F)cc3)CC2)nc(N)c2c(N)nc3c(c12)CC(=O)N3C1CC1,2%

row,SMILES,Inhibition
1,CC(C)(C)C(=O)Oc1ccc(CC2NCCc3cc(OC(=O)C(C)(C)C)c(OC(=O)C(C)(C)C)cc32)cc1OC(=O)C(C)(C)C (configuration not stated),3%
2,Cn1nc(-c2cccc(CN[C@@H]3CCc4ccc(O)cc43)c2)c2cnc(NCCCN3CCCC3)nc21,9%
3,CC1(C)[C@H]2CC[C@@H](CNc3nc(NCCc4c[nH]cn4)nc(NCc4cc(F)ccc4F)n3)[C@@H]1C2,0%
4,C[C@@H](Oc1cc(-n2cnc3ccc(NC(=O)NC(C)(C)C)cc32)sc1C(N)=O)c1ccccc1Cl,28%
5,CO/C(=C\C=C\c1cc2cc(Cl)c(Cl)cc2[nH]1)C(=O)NCCCNCCN(C)c1ccccc1,33%
6,CC(Cc1ccc(C(=O)N2CCN(C(=O)c3ccc(CC(C)NCCc4cccc(Cl)c4)cc3)CC2)cc1)NCCc1cccc(Cl)c1 (configuration not stated),99%
7,c1cn(-c2ccc(CNc3nccc(Nc4ccc(OCCN5CCOCC5)cc4)n3)cc2)cn1,2%
8,Br.NCC(=O)NC12CC3CC(CC(C3)C1)C2,15%
9,CN(C)CCCNc1nccc(N(C)c2ccc(NC(=O)Nc3cc(C(F)(F)F)ccc3F)cc2)n1.O=C(O)C(F)(F)F,97%
10,COc1ccc(-c2ncnc(C(F)(F)F)c2-c2ccc(Cl)cc2)c(O)c1,1%
11,CC1CN(c2cnn(Cc3ccc(NC(=O)Nc4ccc(F)cc4[N+](=O)[O-])cc3)c(=O)c2Cl)CC(C)N1.O=C(O)C(F)(F)F (configuration not stated),4%
12,O=C(NCc1cccc2ccccc12)C(c1cc2ccccc2o1)N1CCN(C(c2ccccc2)c2ccccc2)CC1 (configuration not stated),0%
13,COc1ccc(OC)c(-c2ccc(O)c(CNCC(C)c3ccccc3)c2)c1 (configuration not stated),26%
14,Cl.c1cc(-c2cc3ccc(C4=NCCN4)cc3[nH]2)ccc1C1=NCCN1,15%
15,COc1cc(Cc2cnc(N)nc2N)c2c(c1OC)OC(C)C=C2 (configuration not stated),0%
